What was measured:
Experiment in all cases: PBM binding z-score (relative to random genomic background probes); higher = stronger binding; sequences stand for … in GC…GCGATTGACAGCGTAGAATGAAGG
[1] = tested on: FXR:RXRa (NR concentration 270 nM, RXRa partner concentration 90 nM)
In short: (§1)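 Binding z-scores take random background probes as their reference. They come from custom Agilent 4×180K protein-binding microarrays incubated 1 h with ligand-free nuclear receptor dimers, with antibodies against each partner (one per run) detecting binding. Scanned fluorescence was regression-normalized.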

[2] = tested on: LXRa:RXRa (NR concentration 270 nM, RXRa partner concentration 90 nM)
In short: as §1

[3] = tested on: LXRa homodimer (NR concentration 270 nM)
In short: as §1

[4] = tested on: LXRb:RXRa (NR concentration 270 nM, RXRa partner concentration 90 nM)
In short: as §1

[5] = tested on: LXRb homodimer (NR concentration 270 nM)
In short: as §1

[6] = tested on: PPARa:RXRa (NR concentration 270 nM, RXRa partner concentration 90 nM)
In short: as §1

[7] = tested on: PPARg:RXRa (NR concentration 180 nM, RXRa partner concentration 90 nM)
In short: as §1

[8] = tested on: PPARg:RXRa 270nM:90nM, anti-RXR (NR concentration 270 nM, RXRa partner concentration 90 nM)
In short: as §1

[9] = tested on: PPARg:RXRa 30nM:10nM, anti-RXR (NR concentration 30 nM, RXRa partner concentration 10 nM)
In short: as §1

[10] = tested on: PPARg:RXRa 90nM:30nM, anti-RXR (NR concentration 90 nM, RXRa partner concentration 30 nM)
In short: as §1

| Sequence | PBM binding z-score [1] | PBM binding z-score [2] | PBM binding z-score [3] | PBM binding z-score [4] | PBM binding z-score [5] | PBM binding z-score [6] | PBM binding z-score [7] | PBM binding z-score [8] | PBM binding z-score [9] | PBM binding z-score [10] |
| --- | --- | --- | --- | --- | --- | --- | --- | --- | --- | --- |
| CCAGACAAGTGAGAAGGTAACTCAGCCTCGATTA | -0.1 | 0.185 | 0.265 | 0.312 | 0.105 | -0.0657 | 0.295 | -0.204 | -0.274 | -0.419 |
| CGTCAAAGTTCAACTAAGGTAACGTACAGCACGC | 7.43 | 6.41 | 4.76 | 4.34 | 2.05 | 5.25 | 5.21 | 5.62 | 2.85 | 4.59 |
| AATCAAAGTTCACTAGGTAACGTAAGATTCAGCT | 4.99 | 5.49 | 4.91 | 3.21 | 1.43 | 4.48 | 5.39 | 4.91 | 2.47 | 3.92 |
| TCTCGGGGGACACGAAGGTCAGAGCTTTCCAGAG | 2.9 | 2.88 | 0.575 | 4.36 | 6.23 | 3.77 | 1.86 | 3.73 | 3.31 | 3.45 |
| CGTCAATGTTCAACTAAGGTAACGTAAAGCACGC | 0.964 | 0.0385 | 0.177 | 0.536 | 0.375 | 0.376 | 0.538 | -0.0311 | -0.0519 | 0.0418 |
| CCGAGTAGGTTAGGGGGCATTCAGGCAACGGTGA | 1.36 | 1.91 | 0.834 | 4.42 | 6.02 | 4.43 | 6.67 | 7.33 | 5.18 | 7.46 |
| CAAACTAGGTCAAAGTTCAAAGTCGAGCCAACCA | 7.56 | 6.56 | 5.94 | 5.99 | 2.08 | 7.43 | 13.3 | 10.7 | 12.3 | 12.8 |
| ATCTCTAGGTAACGAAGTTCAGTGAATGCCGAAC | 0.145 | 0.276 | 0.427 | 0.411 | 0.414 | 0.915 | 0.812 | 1.02 | 0.0863 | 0.766 |
| ATCTCTAGGTAAGACACAGTTCAGTGAAGAACGC | 0.376 | 1.1 | 1.08 | 0.767 | 1.15 | 0.964 | 1.03 | 1.98 | 0.784 | 1.72 |
| CCGAGTACGTTATGGGGCATTCAGGCAACGGTGA | -0.345 | -0.442 | -0.712 | -0.213 | -0.602 | -0.079 | 0.408 | -0.152 | -0.465 | -0.83 |
| AGTCAAAGTTCGCTAGGTAACGTAAGATTCAGCT | 0.102 | 0.248 | -0.0137 | 0.158 | -0.513 | 0.793 | 1.64 | 2.36 | 0.554 | 1.85 |
| CGACCAAGGTCAAGGTCAGTGAAAGAGACTCGAA | 7.76 | 5.28 | 0.72 | 4.53 | 0.222 | 6.07 | 6.71 | 6.54 | 2.6 | 5.32 |
| AGAATGAGCTTAAGATCAGGGAAACAGAATACAT | -0.576 | -0.745 | -0.372 | -0.637 | -0.597 | -0.434 | 0.541 | -0.0832 | 0.137 | 0.036 |
| ACAGATAGGTGATGAAGGTAACTCAGGCTATCAT | -0.192 | -0.132 | -0.27 | -0.29 | -0.768 | 0.548 | 0.643 | 0.541 | 0.412 | 0.624 |
| ATCTCTAGGTAACCAAGATCAGTGAATGCCGAAC | 0.221 | 0.126 | 0.199 | 0.274 | 0.276 | 0.613 | 0.694 | 0.588 | 0.161 | 0.426 |
| CCTACTGGGCCAATCAGAGGTCATTGATCATATG | 2.78 | 4.24 | 7.72 | 3.78 | 0.545 | 3.87 | 2.45 | 3.15 | 1.12 | 2.29 |
| TCAATGAGGTTATAAGATCAGGGAACGTTGCAAA | 1.62 | 1.48 | -0.0675 | 1.39 | -0.169 | 2.7 | 1.07 | 2.15 | 2.81 | 2.66 |
| AGAATGAGGTTATTAAGACCAGGGAATTGCGGTC | 1.7 | 1.52 | -0.287 | 1.09 | -0.232 | 2.8 | 1.57 | 1.93 | 0.533 | 1.05 |
| ATCTCTAGGTAACCAAGTTTAGTGAATGCCGAAC | 0.39 | 0.24 | 0.318 | 0.275 | 0.481 | 0.803 | 0.412 | 0.529 | 0.254 | 0.616 |
| CCTTACGGGTCACGATGTTATAGCACGACGAGCG | 5.82 | 3.85 | 0.154 | 3.42 | -0.0634 | 5.51 | 6.19 | 5.77 | 3.09 | 4.59 |
| CCAACTGGGGCAAAGGTTACCATACTCAGTACGA | 1.45 | 1.76 | 0.221 | 2.29 | -0.694 | 6.03 | 11.6 | 9.99 | 9.26 | 10.5 |
| ATCTCTAGGTAAAGTTCAGTGGAAGATCGATAGA | 1.56 | 2.02 | 1.68 | 1.29 | 1.27 | 2.23 | 2.75 | 3.85 | 2.32 | 3.46 |
| ATCTCCAGGTAAGACTCAGTTCAGTGAAGAACGC | 0.579 | 0.595 | 0.65 | 0.641 | 0.696 | 0.265 | 0.0991 | 0.41 | 0.426 | 0.596 |
